# The whole screen tested about 48,000 compounds, of which about 13,000 (27%) showed an effect of 50% or more. Some of the results follow.
# System: Wolbachia pipientis
# Assay: Anti-Wolbachia Cell-Based Screen
# Assay type: functional
# Set-up: scale not given: in the data most compounds retested in dose-response had high values
# Details: 5 µM
row,SMILES,Percent Effect
1,CC(C)Cc1noc(CN2CCN(C(=O)c3cccs3)CC2)n1,-25.07%
2,O=c1cc(CN(CCO)C2CC2)nc2ccccn12,-7.428%
3,O=C(Nc1ccc(-c2ccccc2)cn1)C1CCCN1C(=O)C1CC1 (stereo not given),-4.535%
4,O=C(Cn1[nH]c2ccccc2c1=O)N1CCCC(CC2CC2)(C(=O)O)C1 (stereo not given),-7.331%
5,COc1ccc(OC)c(CCNc2ncc(S(N)(=O)=O)s2)c1,-19.79%
6,CC(=O)N1CCc2c(nc(-c3cccnc3)nc2N(C)CC(O)CO)C1 (stereo not given),-2.171%
7,CC(NC(=O)c1ccc2c(c1)OCC(=O)N2)c1ccccc1F (stereo not given),-1.956%
8,CC(O)c1cn(CC2CCN(C(=O)CN(C)C(C)C)CC2)nn1 (stereo not given),-14.32%
9,CC1CCC(NS(=O)(=O)CC(=O)NC2(C(N)=O)CCCC2)CC1 (stereo not given),92.28%
10,O=C(C1CCCC1)N1CCN(Cc2nc(-c3ccco3)no2)CC1,3.823%
11,COc1ccc(F)cc1CSCC(=O)N(CCC#N)CCC#N,-2.312%
12,Cc1cc(CNC(=O)Nc2cccc(COCCOC(C)C)c2)no1,4.138%
13,CC1CCN(CCCNS(=O)(=O)c2cccc(F)c2)CC1.Cl,5.28%
14,COC1CCN(c2cc(C(C)C)nc3ccnn23)C1 (stereo not given),-6.556%
15,Cc1cc(CN2CCC(CNC(=O)CN3CCCCCC3)C2)[nH]n1 (stereo not given),4.399%
16,CC(C)n1nc2c(cc1=O)CN(Cc1nc(-c3ccoc3)no1)CC2,17.12%
17,CCC(=O)c1ccc(OCC(=O)NC(C)Cc2cc(C)n[nH]2)cc1 (stereo not given),-9.204%
18,CCOc1ncccc1C(=O)N(C)Cc1ncc(C)c(OC)c1C,-9.581%
19,CC(Cc1ccco1)NS(=O)(=O)N1CCCCCC1 (stereo not given),-8.82%
20,O=C(O)C(F)(F)F.O=C([C@@H]1COC[C@H]2CN(C3CCCC3)C[C@H]21)N1CCCO1,17.11%
21,CC(O)CN1CCN(C(=O)c2ccc(Br)o2)CC1 (stereo not given),-12.79%
22,Cc1[nH]ncc1CCCNC(=O)N1CCC(CC(N)=O)CC1,-1.64%
23,Cc1cc(C(=O)N2CCN(Cc3ccco3)C(CCO)C2)cc(=O)[nH]1 (stereo not given),-4.439%
24,CN(C)C(=O)[C@@H]1C[C@@H]2CCN(C3CCOCC3)C[C@@H]2O1,104.3%
25,Cc1ccc(C(C)NC(=O)Cc2c(C)nc3cc(=O)[nH]n3c2C)s1 (stereo not given),3.622%

row,SMILES,Percent Effect
1,CC(C)c1nnc(NC(=O)Cc2ccc(F)cc2)[nH]1,-66.88%
2,CCCS(=O)(=O)N1C[C@@H]2CN(Cc3cnn(C)c3)CCO[C@@H]2C1.O=C(O)C(F)(F)F,-20.93%
3,Cc1nccn1C1CCCN(C(=O)c2cccc(OCC(N)=O)c2)C1 (stereo not given),92.13%
4,O=C(CNC(=O)c1cc(Cl)ccn1)Nc1nccs1,-9.837%
5,COCCN(Cc1ccc(F)cc1Cl)C(=O)c1c(C)noc1C,-7.474%
6,COCc1ccc(CNc2cnn(C(C)(C)C)c(=O)c2Cl)cc1,2.959%
7,O=C(C1CCOCC1)N1C[C@H]2CCC[C@@]2(COCc2ccccn2)C1,98.54%
8,CN(C)C(Cn1ccnc1-c1nccn1C)c1ccccc1Cl (stereo not given),-33.34%
9,Cc1nn(C)c(C)c1C1CCCN1C(=O)CCNc1ncccn1 (stereo not given),2.112%
10,COc1cc(C(=O)N2CCC(Nc3cccnc3)CC2)ccc1C,66.95%
11,COc1ccc(CC(=O)N2CCC(c3nnc4n3CCC4)CC2)cc1F,-6.133%
12,CC(=O)N1CCN([C@@H]2CCC[C@@H](N(C)C(=O)C3CC3)[C@H]2O)CC1,98.54%
13,O=C(C(c1ccccc1)N1CCc2cncnc2C1)N1CCCCC1 (stereo not given),-0.8294%
14,CC(C)SCCn1ccc2[nH]c(=O)c(C#N)cc2c1=O,-14.16%
15,Cn1cc(CN2CCC3(CC2)CN(C(=O)c2cnccn2)CCO3)cn1,101.7%
16,CC(=O)N1CCC(Cc2cnc(Nc3cc(C)on3)cn2)CC1,121.6%
17,CNC(=O)CN1CCCC(Cc2ccccc2OC)C1 (stereo not given),4.844%
18,CS(=O)(=O)N1CC[C@H]2OCC[C@@]2(C(=O)NCC2CC2)C1,83.9%
19,CC1(C)COCCN1C(=O)CCc1nc(-c2ccncc2)no1,14.72%
20,CC(C)c1n[nH]c(C2CN(C(=O)CCCn3cccn3)CCO2)n1 (stereo not given),-13%
21,Cc1ccoc1C(=O)NCCOc1ccc(C(F)(F)F)cn1,-4.463%
22,CN1CC(c2cc(O)nc(NCc3ccccc3Cl)n2)CC1=O (stereo not given),83.2%
23,Cc1cc(C[C@@H]2CCC[C@H]2NCc2ccccc2F)on1.O=C(O)CC(O)(CC(=O)O)C(=O)O,109.7%
24,CC[C@@]1(O)CCN(Cc2cc(C3CCCCC3)no2)C[C@H]1O,5.851%
25,Cc1ccc(CNC(=O)CN2CCN(CCO)CC2)s1,0.0165%

# From ChEMBL document CHEMBL3988442, “University of Dundee, Small-Polar-MMV Screening Library” (2021)
